Values joined by “and” are separate entries in the source; they are usually repeats but may differ in a detail not shown here. Equal values may be shown once. Inconclusive results are not listed. A structure can be active in one record and inactive in another. Active and inactive are the calls of the source. How the source made its calls, unless noted: active means hit-call score of the fitted dose curve at least 0.9, where 1 is the maximum; inconclusive means response in the unintended direction; inactive means score below 0.9.
Assays:
[1] = molecular target: Cellular tumor antigen p53 (Homo sapiens) (UniProt P04637); experiment: TOX21_p53_BLA_p2_ratio: Tox21 HCT-116 p53 Agonism Beta-lactamase Assay, Ratio, Phase 2 (AID 2283592)
Cellular tumor antigen p53 (Homo sapiens), sequence (P04637 whole entry, looked up): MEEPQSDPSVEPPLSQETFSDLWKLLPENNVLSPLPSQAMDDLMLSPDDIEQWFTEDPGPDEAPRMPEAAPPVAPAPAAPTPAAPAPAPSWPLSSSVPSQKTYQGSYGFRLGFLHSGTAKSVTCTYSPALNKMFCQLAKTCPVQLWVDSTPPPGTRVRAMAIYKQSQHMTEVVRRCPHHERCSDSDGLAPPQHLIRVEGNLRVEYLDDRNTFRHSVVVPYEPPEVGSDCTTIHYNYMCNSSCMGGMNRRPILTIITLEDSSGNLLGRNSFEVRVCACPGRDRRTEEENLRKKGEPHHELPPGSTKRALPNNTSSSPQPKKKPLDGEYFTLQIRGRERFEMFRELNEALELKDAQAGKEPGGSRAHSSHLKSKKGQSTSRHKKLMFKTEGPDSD
In short: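 HCT116 p53-bla; 4000 cells/well; 5 h pre-incubation; cpd in DMSO, 217-fold dilution; 16 h 37C/5% CO2; CCF4-AM 2 h RT; Ex 405, Em 460/530 ratio; DMSO = baseline; positive fitting direction.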

[2] = TOX21_p53_BLA_p3_viability: Viability Assessment in the Tox21 HCT-116 p53 Agonism Beta-lactamase Assay, Phase 3 (AID 2283593);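 further: cells exposed to compound for 16 h before reading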
In short: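 Cellular ATP was quantified by CellTiter-Glo luminescence, read after 30 min at room temperature. Beforehand, HCT116 cells (4000/well) received compound 5 h post-seeding, 217-fold diluted from DMSO, then incubated 16 h at 37C.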

[3] = molecular target: Cellular tumor antigen p53 (Homo sapiens) (UniProt P04637); experiment: TOX21_p53_BLA_p3_ratio: Tox21 HCT-116 p53 Agonism Beta-lactamase Assay, Ratio, Phase 3 (AID 2283596)
In short: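 HCT116 p53-bla cells (4000/well) given compound in DMSO (217-fold dilution) after 5 h, incubated 16 h at 37C. CCF4-AM substrate 2 h at room temperature; 460/530 nm emission ratio, gain fitted against DMSO.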

[4] = TOX21_p53_BLA_p4_viability: Viability Assessment in the Tox21 HCT-116 p53 Agonism Beta-lactamase Assay, Phase 4 (AID 2283597);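 further: hits lower the luminescence signal meaning cytotoxicity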
In short: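 Cells plated, 5 h pre-incubation; DMSO compounds pinned (217-fold dilution); 16 h, 37C/5% CO2; CCF4-AM 2 h RT; CellTiter-Glo 30 min RT; luminescence read.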

[5] = molecular target: Cellular tumor antigen p53 (Homo sapiens) (UniProt P04637); experiment: TOX21_p53_BLA_p5_ratio: Tox21 HCT-116 p53 Agonism Beta-lactamase Assay, Ratio, Phase 5 (AID 2283599)
In short: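 Beta-lactamase reporter ratio (blue 460 nm over green 530 nm, 405 nm excitation) after 2 h CCF4-AM loading, in HCT-116 cells exposed 16 h at 37 C to compounds pinned at 217-fold dilution. Increases relative to DMSO baseline scored.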

[6] = TOX21_p53_BLA_p5_viability: Viability Assessment in the Tox21 HCT-116 p53 Agonism Beta-lactamase Assay, Phase 5 (AID 2283600)
In short: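 4000 cells/well; 5 h pre-incubation; DMSO compounds pin-transferred, 217-fold dilution; 16 h, 37C/5% CO2; CCF4-AM 2 h RT; CellTiter-Glo 30 min RT; luminescence.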

[7] = molecular target: Cellular tumor antigen p53 (Homo sapiens) (UniProt P04637); experiment: TOX21_p53_BLA_p4_ratio: Tox21 HCT-116 p53 Agonism Beta-lactamase Assay, Ratio, Phase 4 (AID 2283601)
In short: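 Signal is the blue/green (460nm/530nm) ratio of cleaved versus uncleaved CCF4-AM substrate, read after 2 h substrate loading. Cells were HCT116 carrying the p53-responsive beta-lactamase reporter, dosed 16 h at 37C, 5% CO2; CellTiter-Glo measured in parallel.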

[8] = CCTE_Harrill_HTTr_Viability_MCF7: CCTE's 6-hour Cell Viability Assessment for the High-Throughput Transcriptomics (HTTr) Platform, in MCF-7 cells cultured in DMEM + 10% fetal bovine serum, Harrill Lab (AID 2284010; active means hit-call score of the fitted dose curve at least 0.9, where 1 is the maximum; inactive means score below 0.9)
In short: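 Viability measured through PI dye exclusion by high-content imaging at 6 h post-dosing.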

[9] = CCTE_Harrill_HTTr_Apoptosis_MCF7: CCTE's 6-hour Apoptosis Assessment for the High-Throughput Transcriptomics (HTTr) Platform, in MCF-7 cells cultured in DMEM + 10% fetal bovine serum, Harrill Lab (AID 2284011; active means hit-call score of the fitted dose curve at least 0.9, where 1 is the maximum; inactive means score below 0.9)
In short: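 MCF-7 (DMEM + 10% FBS), 384-well; 8-pt dilution series, 6 h chemical exposure; caspase-3/7 activation via CellEvent Caspase 3/7 Green, HCI; bidirectional fit vs DMSO.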

[10] = CCTE_Harrill_HTTr_CellCount_MCF7: CCTE's Cell Proliferation Assessment for the High-Throughput Transcriptomics (HTTr) Platform, Harrill Lab (AID 2284012);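 further: count of Hoechst-stained nuclei per well by high-content imaging in MCF-7 cells; cells exposed to compound for six hours; intended direction is loss of nuclei count meaning fewer cells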
In short: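 Nuclei counting (Hoechst, high content imaging) in MCF-7 after a 6 h treatment at eight concentrations. Activity fitted bidirectionally, DMSO as negative control.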

[11] = TOX21_TRB_BLA_Antagonist_Followup_viability: Viability Assessment in the Tox21 Thyroid Hormone Receptor beta Antagonism Beta-lactamase (BLA) Follow-Up Assay (AID 2283961)
In short: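 TRβ-bla HEK293T (human TRβ LBD fused to GAL4 DBD), 3,000 cells/well, 2% charcoal-stripped FBS, phenol red-free medium; 18 h compound exposure, 37C; CellTiter-Glo 30 min RT; luminescence, loss-of-signal readout.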

[12] = CCTE_Padilla_ZF_144hpf_TERATOSCORE: (Legacy) CCTE's 144 Hour Post-fertilization zebrafish Assay Teratoscore, Padilla Lab (AID 2283679; active means hit-call score of the fitted dose curve at least 0.9, where 1 is the maximum; inactive means score below 0.9;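 further: zebrafish embryos with chorions exposed by immersion from 6-8 hpf to 5 dpf with daily renewal; teratogenicity score from eye scoring of death hatching and malformations at 144 hpf; higher score means more developmental defects relative to DMSO baseline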)
In short: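 Larvae scored by eye at 144 hpf for death, hatching and malformations after a day in clean Hanks'. Before that, daily-renewed exposure at 80 uM (0.4% DMSO, 26C) from roughly 6-8 hpf through 5 dpf, 4 embryos per chemical.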

[13] = CCTE_Shafer_MEA_dev_per_burst_spike_percent: CCTE's Neural Network Formation Assay for Percent of Spikes in a Burst, Shafer Lab (AID 2284032; active means hit-call score of the fitted dose curve at least 0.9, where 1 is the maximum; inactive means score below 0.9;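 further: fitted as a decrease in burst spike percentage below DMSO baseline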)
In short: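 Rat primary cortical neurons on 16-electrode MEA wells, dosed from plating day 0 for 12 days with renewal on DIV 5 and 9; spikes-in-bursts percentage averaged over bursting electrodes, collapsed as AUC across days 5, 7, 9, 12; loss direction versus DMSO.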

[14] = CCTE_Shafer_MEA_dev_active_electrodes_number: CCTE's Neural Network Formation Assay for Number of Active Electrodes, Shafer Lab (AID 2284040);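 further: potency for loss of active electrodes versus DMSO so lower counts are hits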
In short: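 Rat cortical primary cultures, 1.5 x 10^5 cells/well, PEI-coated MEA, laminin drop. Continuous exposure DIV 0–12; full media/compound change DIV 5, 9. Readout: electrodes with mean firing ≥5 spikes/min; AUC across days; loss vs DMSO.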

[15] = CCTE_Shafer_MEA_dev_burst_rate: CCTE's Neural Network Formation Assay for Burst Rate, Shafer Lab (AID 2284042; active means hit-call score of the fitted dose curve at least 0.9, where 1 is the maximum; inactive means score below 0.9;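 further: potency for loss of burst rate below DMSO control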)
In short: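 Exposure ran continuously over 12 days of network development in rat cortical cultures, with compound refreshed during full media changes on DIV 5 and 9. Single-electrode bursts per recording time, well-mean over active electrodes, trapezoidal AUC across days 5–12, fitted downward relative to DMSO.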

[16] = CCTE_Shafer_MEA_dev_bursting_electrodes_number: CCTE's Neural Network Formation Assay for Number of Bursting Electrodes, Shafer Lab (AID 2284043);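 further: potency is for loss of bursting electrodes relative to DMSO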
In short: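 Read-out is the per-well number of electrodes bursting at least once every 2 minutes, recorded on days 5, 7, 9 and 12 and collapsed by trapezoidal area under the curve. Cultures were primary rat cortical neurons on MEA plates, treated continuously from plating.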

[17] = CCTE_Shafer_MEA_dev_burst_duration_mean: CCTE's Neural Network Formation Assay for Mean Burst Duration, Shafer Lab (AID 2284045; active means hit-call score of the fitted dose curve at least 0.9, where 1 is the maximum; inactive means score below 0.9)
In short: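 Read-out: average first-to-last-spike interval within single-electrode bursts, averaged over bursting electrodes per well, then summarised as area under the curve across days 5, 7, 9 and 12. Developing rat cortical networks were exposed from day 0.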

[18] = CCTE_Shafer_MEA_dev_interburst_interval_mean: CCTE's Neural Network Formation Assay for Mean Interburst Interval, Shafer Lab (AID 2284046; active means hit-call score of the fitted dose curve at least 0.9, where 1 is the maximum; inactive means score below 0.9;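 further: well-mean interburst interval of bursting electrodes as AUC over four recording days; curve fitted for decrease in interburst interval relative to DMSO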)
In short: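 Primary rat cortical neurons on PEI-coated 48-well MEA plates (laminin added with cells at plating) (16 electrodes/well), exposed from plating day 0 with renewal at DIV 5 and 9. Mean inter-burst interval averaged over bursting electrodes, AUC across days 5, 7, 9, 12; DMSO baseline.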

[19] = CCTE_Shafer_MEA_dev_inter_network_spike_interval_mean: CCTE's Neural Network Formation Assay for Mean Inter-network Spike Interval, Shafer Lab (AID 2284047; active means hit-call score of the fitted dose curve at least 0.9, where 1 is the maximum; inactive means score below 0.9;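 on AC50: potency for a decrease in mean inter-network spike interval below DMSO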)
In short: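 Mean time between consecutive network-spike peaks, recorded extracellularly (adaptive spike detection) on DIV 5, 7, 9 and 12, summarized as trapezoidal AUC. Rat cortical cultures on MEAs dosed continuously days 0–12, re-dosed at feeds; loss-of-signal fit relative to DMSO.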

[20] = CCTE_Shafer_MEA_dev_network_spike_number: CCTE's Neural Network Formation Assay for Number of Network Spikes, Shafer Lab (AID 2284048; active means hit-call score of the fitted dose curve at least 0.9, where 1 is the maximum; inactive means score below 0.9;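 further: synchronized bursts across electrodes counted on days 5 7 9 12 and integrated as AUC; fit as a loss of signal meaning fewer network spikes than DMSO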)
In short: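 Developing networks of primary rat cortical neurons are treated over 12 days starting at plating, with media and compound fully replaced on DIV 5 and 9. Network spike counts from four recording days are integrated as trapezoidal AUC.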

[21] = CCTE_Shafer_MEA_dev_network_spike_peak: CCTE's Neural Network Formation Assay for Mean Number of Electrodes in Network Spike, Shafer Lab (AID 2284049; active means hit-call score of the fitted dose curve at least 0.9, where 1 is the maximum; inactive means score below 0.9;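 further: fitted for loss of signal meaning fewer electrodes in network spikes than DMSO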)
In short: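 Rat cortical primary culture, 1.5 x 10^5 cells/well, 48-well MEA (16 electrodes/well). Dosing day 0 through DIV 12, full media/compound exchange DIV 5, 9. AxIS adaptive spike detection; AUC over days 5/7/9/12; loss-of-signal vs DMSO.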

[22] = CCTE_Shafer_MEA_dev_spike_duration_mean: CCTE's Neural Network Formation Assay for Mean Spike Duration, Shafer Lab (AID 2284051; active means hit-call score of the fitted dose curve at least 0.9, where 1 is the maximum; inactive means score below 0.9;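 further: mean network spike duration pooled as area under curve over DIV 5 to 12 recordings; potency for a decrease in mean network spike duration versus DMSO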)
In short: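 Spontaneous activity was recorded on days 5, 7, 9 and 12 from rat cortical cultures grown on microelectrode arrays and dosed continuously from day 0, with media and compound renewed after the DIV 5 and 9 recordings. Network-spike duration was collapsed by area under the curve.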

[23] = CCTE_Shafer_MEA_dev_network_spike_duration_std: CCTE's Neural Network Formation Assay for Standard Deviation of Network Spike Duration, Shafer Lab (AID 2284052; active means hit-call score of the fitted dose curve at least 0.9, where 1 is the maximum; inactive means score below 0.9;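 further: hits are decreases in network spike duration SD versus DMSO vehicle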)
In short: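 Network spike duration variability was collapsed across recordings on days 5, 7, 9 and 12 by trapezoidal area-under-curve and fitted downward against DMSO. Cultures were rat cortical neurons on PEI-coated MEA plates, dosed continuously from plating, refed with compound DIV 5/9.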

[24] = CCTE_Shafer_MEA_dev_per_network_spike_spike_number_mean: CCTE's Neural Network Formation Assay for Mean Number of Spikes in a Network Spike, Shafer Lab (AID 2284053; active means hit-call score of the fitted dose curve at least 0.9, where 1 is the maximum; inactive means score below 0.9;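 further: fitted as decrease in spikes per network spike relative to DMSO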)
In short: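 Mean spike count within each network spike, taken in a 0.05 s window at its peak, was recorded on days 5, 7, 9 and 12 and integrated as trapezoidal area under the curve. Rat cortical cultures on MEA plates received continuous compound from day 0, refreshed at medium changes on DIV 5 and 9.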

[25] = CCTE_Shafer_MEA_dev_per_network_spike_spike_percent: CCTE's Neural Network Formation Assay for Percent of Spikes in a Network Spike, Shafer Lab (AID 2284054; active means hit-call score of the fitted dose curve at least 0.9, where 1 is the maximum; inactive means score below 0.9)
In short: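 Rat primary cortical cultures, 1.5 x 10^5 cells/well on MEA. Continuous compound exposure d0–12, medium/compound renewed DIV 5, 9. Network-spike spike % (0.05 s peak window), AUC over 4 recordings, DMSO baseline.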

[26] = CCTE_Shafer_MEA_dev_LDH: CCTE's Lactate Dehydrogenase Assay for Cytotoxicity in the Neural Network Formation Assay, Shafer Lab (AID 2284068);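 further: exposure for twelve days from plating with re-dosing on DIV 5 and 9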
In short: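 Primary rat cortical neurons were cultured on PEI-coated MEA plates and exposed from plating through day 12, with compound renewed at medium changes on DIV 5 and 9. LDH activity was read spectrophotometrically; loss of signal versus DMSO indicates reduced viability.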

[27] = CCTE_Shafer_MEA_dev_AB: CCTE's Alamar Blue Assay for Cytotoxicity in the Neural Network Formation Assay, Shafer Lab (AID 2284083);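 further: resazurin reduction fluorescence as viability of cultured neurons; twelve days of exposure from plating with re-dosing on DIV 5 and 9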
In short: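 Resazurin fluorescence, relative to DMSO, gauges viability after twelve days of exposure that began at plating of rat cortical neurons (1.5 x 10^5 cells/well, 48-well MEA); treatment renewed with full medium exchange on DIV 5 and 9.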

[28] = CCTE_Shafer_MEA_dev_mutual_information_norm: CCTE's Neural Network Formation Assay for Mutual Information Normalization, Shafer Lab (AID 2284091; active means hit-call score of the fitted dose curve at least 0.9, where 1 is the maximum; inactive means score below 0.9;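 further: mutual information between electrodes summarised as area under curve across four recording days; potency is for a decrease in mutual information relative to DMSO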)
In short: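 Developing rat cortical networks on 16-electrode MEA wells are treated throughout formation (DIV 0–12). Shared electrode information is recorded four times, converted to area-under-curve, and fitted for decreases against DMSO vehicle.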

[29] = CCTE_Shafer_MEA_dev_correlation_coefficient_mean: CCTE's Neural Network Formation Assay for Mean Correlation Coefficient, Shafer Lab (AID 2284093; active means hit-call score of the fitted dose curve at least 0.9, where 1 is the maximum; inactive means score below 0.9;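 further: well mean pairwise spike train correlation integrated as AUC over recording days 5 to 12; potency fitted for loss of correlation relative to DMSO vehicle wells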)
In short: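 Primary rat cortical neurons on PEI-coated 48-well MEA plates (16 electrodes/well) were exposed from plating day 0 through DIV12, with compound renewed at DIV5 and 9. Pairwise spike correlations were averaged per well; trapezoidal AUC across DIV5, 7, 9, 12.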

SMILES: O=C(O)c1cc(=O)c2c(OCC(O)COc3cccc4oc(C(=O)O)cc(=O)c34)cccc2o1
- outcome [1]: inactive
- outcome [2]: inactive
- outcome [3]: inactive
- outcome [4]: inactive
- outcome [5]: inactive
- outcome [6]: inactive
- outcome [7]: inactive
- outcome [8]: inactive
- outcome [9]: inactive
- outcome [10]: inactive

SMILES: Oc1ccc(OCc2ccccc2)cc1
- AC50 [1]: 25.1 µM (active) and 9.17 µM (active)
- outcome [2]: inactive
- AC50 [3]: 25.7 µM (active) and 10.9 µM (active)
- outcome [4]: inactive
- outcome [5]: inactive
- outcome [6]: inactive
- AC50 [7]: 9.05 µM (active)
- outcome [7]: inactive
- outcome [11]: inactive

SMILES: O=C(O)P(=O)(O)O
- outcome [1]: inactive
- outcome [2]: inactive
- outcome [3]: inactive
- outcome [4]: inactive
- outcome [5]: inactive
- outcome [7]: inactive

SMILES: CC[C@H](C)C(=O)O[C@H]1CCC=C2C=C[C@H](C)[C@H](CC[C@@H]3C[C@@H](O)CC(=O)O3)[C@H]21
- outcome [1]: inactive
- outcome [2]: inactive
- outcome [3]: inactive
- outcome [4]: inactive
- outcome [5]: inactive
- outcome [6]: inactive
- outcome [7]: inactive
- AC50 [12]: 8.02 nM (active) and 2.39 nM (active)
- AC50 [13]: 1.4 µM (active) and 2.83 µM (active)
- AC50 [14]: 1.15 µM (active) and 875 nM (active)
- AC50 [15]: 253 nM (active) and 2.69 µM (active)
- AC50 [16]: 924 nM (active) and 911 nM (active)
- outcome [17]: inactive
- AC50 [18]: 3.03 µM (active) and 2.52 µM (active)
- AC50 [19]: 0.696 µM (active)
- outcome [19]: inactive
- AC50 [20]: 71.9 nM (active) and 226 nM (active)
- AC50 [21]: 960 nM (active) and 912 nM (active)
- AC50 [22]: 1.05 µM (active) and 983 nM (active)
- AC50 [23]: 665 nM (active) and 700 nM (active)
- AC50 [24]: 940 nM (active) and 915 nM (active)
- AC50 [25]: 277 nM (active) and 554 nM (active)
- AC50 [26]: 0.215 µM (active)
- AC50 [27]: 687 nM (active) and 2.01 µM (active)
- AC50 [28]: 353 nM (active) and 881 nM (active)
- AC50 [29]: 571 nM (active) and 928 nM (active)

Source: PubChem BioAssay (EPA / NIEHS)
